Test results taken from PubChem BioAssay (NCI).
The panel holds about 83,000 compounds, 20% with a hit somewhere; the sample as a whole holds those more often.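 How to read the values: 0–100, growth inhibition (40 = 60% inhibited); 0, no net growth; -100 to 0, cell death (-40 = 40% of starting cells died; -100 = all dead).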 A number with no mark means an inactive call. The source made the active and inactive calls. Rule for the calls: active = growth percent below 10; inactive = the rest.

Assays:
Experiment in all cases: NCI-60 one-dose screen, 48 h (100 = growth as untreated, 0 = no growth, -100 = all killed)
Settings in all cases: 10 µM unless noted
[1] = system: HCT-15 colon
[2] = system: HT29 colon
[3] = system: SNB-75 CNS
[4] = system: SNB-19 CNS
[5] = system: U251 CNS
[6] = system: PC-3 prostate
[7] = system: SK-MEL-5 melanoma
[8] = system: UACC-62 melanoma
[9] = system: LOX IMVI melanoma
[10] = system: SK-MEL-28 melanoma
[11] = system: SK-MEL-2 melanoma
[12] = system: EKVX NSCLC
[13] = system: SN12C renal
[14] = system: UO-31 renal
[15] = system: TK-10 renal
[16] = system: ACHN renal
[17] = system: CAKI-1 renal
[18] = system: A498 renal
[19] = system: CCRF-CEM leukemia
[20] = system: MOLT-4 leukemia

| SMILES | growth [1] | growth [2] | growth [3] [%] | growth [4] [%] | growth [5] | growth [6] | growth [7] | growth [8] | growth [9] | growth [10] [%] | growth [11] [%] | growth [12] [%] | growth [13] [%] | growth [14] [%] | growth [15] [%] | growth [16] | growth [17] [%] | growth [18] | growth [19] | growth [20] |
| --- | --- | --- | --- | --- | --- | --- | --- | --- | --- | --- | --- | --- | --- | --- | --- | --- | --- | --- | --- | --- |
| C=CCOc1ccc(/C(O)=C2\C(=O)C(=O)N(c3nccs3)C2c2ccccc2F)cc1 (stereo not given) | 82.1% | 108% | 89.8 | 102 | 93% | 114% | 94.7% | 76.6% | 90.3% | 107 | 54 | 133 | 103 | 110 | 89.1 | 79.4% | 98.7 | 73.8% | 131% | 98.3% |
| O=[N+]([O-])c1cccc(-c2cc(-c3cc(Br)ccc3O)[nH]n2)c1 | 15.6% | 48.3% | 38.8 | 25.4 | 17.9% | 13% | 6.28% (active) | 15.2% | 6.51% (active) | 42.1 | 24 | 18.1 | 24.8 | 20.1 | 12.5 | 10.2% | 40.5 | 40% | 8.04% (active) | 4.68% (active) |
| CCCCNc1nnc(-c2cc(-c3cc4ccccc4o3)nn2-c2ccccc2)o1 | 95.3% | 93.6% | 102 | 91.2 | 82.1% | 83.6% | 71.9% | 76.7% | 82.3% | 108 | 90.6 | 99.4 | 93.6 | 71.3 | 104 | 85.9% | 97.4 | 86.5% | 80% | 68.8% |
| Nc1nc(-c2cc3ccccc3o2)cc(=O)c(=O)[nH]1 | 103% | 99.7% | 102 | 86.6 | 91.9% | 97.7% | 90.4% | 94.6% | 98.6% | 112 | 98.9 | 99.7 | 106 | 110 | 103 | 94.3% | 91.9 | 99.2% | 84.2% | 96.6% |
| COc1ccc(OC)c(NC(=O)c2cc(S(=O)(=O)N3CCc4ccccc43)ccc2OC)c1 | 107% | 76.7% | 85.1 | 75.9 | 92.1% | 88.5% | 67.6% | 79.2% | 94.7% | 131 | 36.4 | 94.9 | 95 | 42.2 | 91.9 | 93.3% | 107 | 69.8% | 107% | 106% |
| CCNc1nc(N2CC(=O)Nc3cc(OC)ccc32)c2ccccc2n1 | 6.11% (active) | 0.723% (active) | 24.7 | 19.2 | 8.29% (active) | 6.21% (active) | -81.6% (active) | 9.13% (active) | 20.5% | 45 | 31.6 | 12.8 | 27 | 15.6 | 21.3 | 8.34% (active) | 22.6 | -11.4% (active) | 26.8% | 24.8% |
| COc1ccc(C(=O)N2CCN(C(=O)c3cc(OC)c(OC)c(OC)c3)CC2)cc1OCCCCOc1cc2c(cc1OC)C(=O)N1CCC[C@H]1C=N2 | 118% | 45.8% | 110 | 99.4 | 101% | 104% | 71% | 97.2% | 106% | 136 | 31.9 | 113 | 97.9 | 32.7 | 157 | 105% | 81.4 | 95.5% | 86.4% | 108% |
